Assay results: PubChem BioAssay (EPA / NIEHS)
Results filed as inconclusive are left out. Calls of active or inactive are those of the source. How the source made its calls, unless noted: active means hit-call score of the fitted dose curve at least 0.9, where 1 is the maximum; inactive means score below 0.9.

Columns and labels:
[1] = target: Paired box protein Pax-6 (Homo sapiens) (UniProt P26367); experiment: ATG_Pax6_CIS: Attagene CIS-FACTORIAL HepG2 Assay for human Paired Box 6 (PAX6) (AID 2282956); settings: HepG2 CIS-FACTORIAL PAX6 reporter transcription, RNA readout; actives raise or lower the signal
Outline: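 HepG2 cells transiently transfected with cis-promoter-driven multiplexed reporter units sensing endogenous transcription factor activity; 24 h chemical exposure. Reporter mRNA quantified by RT-PCR, 6-FAM labelling, HpaI digestion and capillary electrophoresis; bidirectional fit versus DMSO baseline.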

[2] = ATG_PXRE_CIS: Attagene CIS-FACTORIAL HepG2 Assay for human Pregnane X Receptor Element (PXRE) (AID 2282957); settings: HepG2 Attagene CIS-FACTORIAL PXRE reporter, mRNA; actives raise or lower the signal
Outline: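 Cells: HepG2, transiently transfected reporter units under cis promoter control. Exposure: 24 h. Detection: reporter mRNA via RT-PCR/CE fluorescence; bidirectional fitting, DMSO-referenced.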

[3] = ATG_PPRE_CIS: Attagene CIS-FACTORIAL HepG2 Assay for human Peroxisome Proliferator-activated Response Element (PPRE) (AID 2282958); settings: HepG2 PPRE cis-element reporter, Attagene transcription factor profiling; actives raise or lower the signal
Outline: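 In this cell-based multiplex, a PPRE cis element drives a reporter sequence in transiently transfected HepG2 cells. Following 24 h treatment, labeled cDNA amplicons are sized and quantified by capillary electrophoresis, with DMSO defining baseline.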

[4] = ATG_RORE_CIS: Attagene CIS-FACTORIAL HepG2 Assay for human RAR-related Orphan Receptor Element (RORE) (AID 2282959); settings: HepG2 Attagene cis-factorial RORE reporter, mRNA; actives raise or lower the signal
Outline: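 Endogenous factor activity at a cis response element is read as reporter transcript levels in HepG2 cells, 24 h post-dose. Transcripts are quantified by RT-PCR with capillary electrophoresis, and data fitted in both directions against DMSO.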

[5] = ATG_Sox_CIS: Attagene CIS-FACTORIAL HepG2 Assay for human SRY-box transcription factor (SOX) (AID 2282960); settings: HepG2 Attagene cis-factorial SOX reporter, mRNA; actives raise or lower the signal
Outline: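 Measures mRNA induction of a SOX1-associated reporter in HepG2 after 24 h dosing. Fluorescently labelled RT-PCR fragments are separated by capillary electrophoresis, and gain or loss relative to DMSO control is fitted.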

[6] = target: Transcription factor Sp1 (Homo sapiens) (UniProt P08047); experiment: ATG_Sp1_CIS: Attagene CIS-FACTORIAL HepG2 Assay for human Specificity Protein 1 (Sp1) (AID 2282961); settings: HepG2 Sp1 cis-reporter transcription, actives raise or lower the signal
Outline: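 Cells: HepG2, transiently transfected with cis-regulated multiplexed reporters. Exposure: 24 h. Detection: reporter transcripts amplified, fluorescently labeled, restriction-digested and sized by capillary electrophoresis. Analysis: bidirectional fit relative to DMSO.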

[7] = ATG_SREBP_CIS: Attagene CIS-FACTORIAL HepG2 Assay for human Sterol Regulatory Element Binding (SREBP) (AID 2282962); settings: HepG2 Attagene cis-factorial SREBP reporter, mRNA; actives raise or lower the signal
Outline: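 HepG2 cells transiently transfected with multiplexed cis-promoter reporter units sensing endogenous transcription factors; reporter mRNA measured 24 h after dosing by RT-PCR, 6-FAM labeling, HpaI digestion and capillary electrophoresis. Bidirectional fit versus DMSO.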

[8] = ATG_TA_CIS: Attagene CIS-FACTORIAL HepG2 Assay for human TA Basal Promoter (AID 2282964); settings: HepG2 Attagene CIS-factorial TA basal promoter reporter; actives raise or lower the signal
Outline: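 Cis-factorial format in HepG2: reporters report endogenous factors, not chimeric Gal4 fusions. After 24 h treatment, reporter transcripts were measured by RT-PCR-capillary electrophoresis fluorescence, analysed bidirectionally versus DMSO.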

[9] = ATG_TCF_b_cat_CIS: Attagene CIS-FACTORIAL HepG2 Assay for human T-Cell-Factor with beta-catenin (TCF/b-cat) (AID 2282965); settings: HepG2 TCF/beta-catenin cis-reporter transcription, actives raise or lower the signal
Outline: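 HepG2 cells transiently transfected with cis-promoter-driven multiplexed reporter units; reporter mRNA measured 24 h after dosing by RT-PCR, FAM labelling, HpaI digestion and capillary electrophoresis. Bidirectional fitting relative to DMSO baseline.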

[10] = ATG_TAL_CIS: Attagene CIS-FACTORIAL HepG2 Assay for human TAL Basal Promoter (AID 2282966); settings: HepG2 Attagene cis-factorial TAL promoter reporter; actives raise or lower the signal;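 further: background control endpoint measuring basal TAL promoter reporter mRNA not a specific factor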
Outline: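 RT-PCR plus capillary electrophoresis quantifies reporter mRNA induction in transiently transfected HepG2 cells after 24 h chemical treatment. DMSO serves as negative control and baseline for bidirectional fitting.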

[11] = ATG_TGFb_CIS: Attagene CIS-FACTORIAL HepG2 Assay for human Transforming Growth Factor (TGF) (AID 2282967); settings: HepG2 Attagene CIS TGFb reporter, mRNA transcription; actives raise or lower the signal
Outline: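 Multiplexed cis-reporter HepG2 system, 24 h treatment; mRNA induction read by fluorescence after RT-PCR and CE; DMSO negative control, bidirectional curve fitting.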

[12] = ATG_VDRE_CIS: Attagene CIS-FACTORIAL HepG2 Assay for human Vitamin D Receptor Element (VDRE) (AID 2282968); settings: HepG2 VDRE cis-reporter transcription, actives raise or lower the signal
Outline: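 Transiently transfected HepG2 cells carrying cis-regulated reporter transcription units were exposed for 24 h. Reporter mRNA was measured by RT-PCR with fluorescent labelling and capillary electrophoresis, and fitted in both directions against DMSO.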

[13] = target: Nuclear receptor subfamily 1 group I member 3 (Homo sapiens) (UniProt Q14994); experiment: ATG_CAR_TRANS: Attagene TRANS-FACTORIAL HepG2 Assay for human Constitutive Androstane Receptor (CAR) (AID 2282969; active means hit-call score of the fitted dose curve at least 0.9, where 1 is the maximum;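 further: activators raise reporter mRNA above DMSO so AC50 marks induction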); settings: HepG2 Attagene TRANS-FACTORIAL CAR reporter
Outline: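 HepG2 cells transiently transfected with GAL4-UAS reporter units; TRANS format reads activity of exogenous chimeric NR-Gal4 protein. After 24 h dosing, reporter mRNA quantified by RT-PCR, 6-FAM labelling and capillary electrophoresis; gain of signal fitted against DMSO.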

[14] = target: X-box-binding protein 1 (Homo sapiens) (UniProt P17861); experiment: ATG_Xbp1_CIS: Attagene CIS-FACTORIAL HepG2 Assay for human X-box Binding Protein 1 (XBP1) (AID 2282972); settings: HepG2 XBP1 cis-element reporter, Attagene multiplex; actives raise or lower the signal
Outline: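 HepG2 cells transiently transfected with multiple cis-element reporter units report endogenous TF activity; 24 h exposure, then reporter mRNA measured by RT-PCR, 6-FAM labelling, HpaI digestion and capillary electrophoresis. Bidirectional fitting versus DMSO.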

[15] = ATG_M_19_TRANS: Attagene TRANS-FACTORIAL HepG2 Assay for M19 Transcription Factor (Internal Marker) (AID 2282974; active means hit-call score of the fitted dose curve at least 0.9, where 1 is the maximum); settings: HepG2 Attagene TRANS-FACTORIAL M19 internal marker reporter
Outline: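 Reporter mRNA induction was measured in transfected HepG2 cells 24 h after dosing. Endpoint fitted upward relative to DMSO and serves as a background control within the multiplexed TRANS panel.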

[16] = ATG_GAL4_TRANS: Attagene TRANS-FACTORIAL HepG2 Assay for GAL4 (Internal Marker) (AID 2282976; active means hit-call score of the fitted dose curve at least 0.9, where 1 is the maximum); settings: HepG2 Attagene TRANS GAL4 internal marker reporter
Outline: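 In transfected human HepG2 liver cells dosed 24 h, GAL4 reporter mRNA serves as a baseline marker. Detection by RT-PCR with fluorescent capillary electrophoresis, activity fitted upward relative to DMSO.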

[17] = target: Estrogen-related receptor gamma (Homo sapiens) (UniProt P62508); experiment: ATG_ERRg_TRANS: Attagene TRANS-FACTORIAL HepG2 Assay for human Estrogen-Related Receptor gamma (ERRg) (AID 2282977; active means hit-call score of the fitted dose curve at least 0.9, where 1 is the maximum;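 further: hits increase reporter signal over DMSO so potencies reflect activators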); settings: HepG2 Attagene TRANS reporter, ERRg transactivation
Outline: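 HepG2 cells transiently transfected with multiplexed GAL4-UAS reporter units driven by chimeric NR-Gal4 proteins; 24 h exposure. Reporter mRNA quantified by RT-PCR, fluorescent labelling, HpaI digestion and capillary electrophoresis; gain of signal vs DMSO.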

[18] = target: Signal transducer and activator of transcription 3 (Homo sapiens) (UniProt P40763); experiment: ATG_STAT3_CIS: Attagene CIS-FACTORIAL HepG2 Assay for human Signal Transducer and Activator of Transcription 3 (STAT3) (AID 2282963); settings: HepG2, Attagene cis-factorial STAT3 reporter transcription; actives raise or lower the signal
Outline: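 HepG2 cells transiently transfected with multiple cis-element-driven reporter units report endogenous transcription factor activity. After 24 h compound exposure, reporter mRNA is measured by RT-PCR, 6-FAM labelling, HpaI digestion and capillary electrophoresis. Fitted bidirectionally versus DMSO.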

[19] = target: Estrogen receptor (Homo sapiens) (UniProt P03372); experiment: ATG_ERa_TRANS: Attagene TRANS-FACTORIAL HepG2 Assay for human Estrogen Receptor alpha (ERa) (AID 2282970; active means hit-call score of the fitted dose curve at least 0.9, where 1 is the maximum); settings: HepG2 Attagene TRANS ERa GAL4 reporter, mRNA
Outline: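 Cells: HepG2, transiently transfected. Construct: GAL4-UAS reporter units regulated by exogenous NR-Gal4 chimeras. Time: 24 h. Detection: reporter mRNA by RT-PCR, capillary electrophoresis, fluorescence. Baseline: DMSO, upward fitting.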

[20] = target: Steroid hormone receptor ERR1 (Homo sapiens) (UniProt P11474); experiment: ATG_ERRa_TRANS: Attagene TRANS-FACTORIAL HepG2 Assay for human Estrogen-Related Receptor alpha (ERRa) (AID 2282971; active means hit-call score of the fitted dose curve at least 0.9, where 1 is the maximum); settings: HepG2 Attagene TRANS reporter, ERRa transactivation
Outline: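 Reporter transcripts from ERRa-Gal4 chimera activity measured in transiently transfected human HepG2 cells 24 hours after dosing, using RT-PCR with 6-FAM primer extension, HpaI digestion and capillary electrophoresis; DMSO is baseline.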

Paired box protein Pax-6 (Homo sapiens), sequence (P26367 whole entry, looked up): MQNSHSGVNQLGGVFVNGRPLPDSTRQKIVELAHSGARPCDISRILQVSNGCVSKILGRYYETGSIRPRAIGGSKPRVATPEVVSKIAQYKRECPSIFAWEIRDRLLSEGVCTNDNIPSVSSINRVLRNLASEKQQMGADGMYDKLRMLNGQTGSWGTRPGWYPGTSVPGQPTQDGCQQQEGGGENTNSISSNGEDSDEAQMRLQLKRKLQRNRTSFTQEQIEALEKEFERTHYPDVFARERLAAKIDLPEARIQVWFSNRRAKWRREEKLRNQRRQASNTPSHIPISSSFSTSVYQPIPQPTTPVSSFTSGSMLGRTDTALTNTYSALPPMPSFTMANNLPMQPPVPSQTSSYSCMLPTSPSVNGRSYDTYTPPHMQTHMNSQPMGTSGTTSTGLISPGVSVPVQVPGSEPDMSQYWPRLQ
Nuclear receptor subfamily 1 group I member 3 (Homo sapiens), sequence (Q14994 whole entry, looked up, the tested form may be a part): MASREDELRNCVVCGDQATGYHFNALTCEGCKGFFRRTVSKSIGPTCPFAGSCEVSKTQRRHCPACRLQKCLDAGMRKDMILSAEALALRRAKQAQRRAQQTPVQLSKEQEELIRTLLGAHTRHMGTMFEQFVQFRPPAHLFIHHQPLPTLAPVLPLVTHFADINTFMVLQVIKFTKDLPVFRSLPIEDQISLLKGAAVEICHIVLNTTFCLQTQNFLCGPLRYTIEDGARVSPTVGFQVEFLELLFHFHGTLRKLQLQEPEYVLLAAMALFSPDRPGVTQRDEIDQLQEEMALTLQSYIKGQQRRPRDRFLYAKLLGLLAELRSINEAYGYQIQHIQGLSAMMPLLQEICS
Transcription factor Sp1 (Homo sapiens), sequence (P08047 whole entry, looked up): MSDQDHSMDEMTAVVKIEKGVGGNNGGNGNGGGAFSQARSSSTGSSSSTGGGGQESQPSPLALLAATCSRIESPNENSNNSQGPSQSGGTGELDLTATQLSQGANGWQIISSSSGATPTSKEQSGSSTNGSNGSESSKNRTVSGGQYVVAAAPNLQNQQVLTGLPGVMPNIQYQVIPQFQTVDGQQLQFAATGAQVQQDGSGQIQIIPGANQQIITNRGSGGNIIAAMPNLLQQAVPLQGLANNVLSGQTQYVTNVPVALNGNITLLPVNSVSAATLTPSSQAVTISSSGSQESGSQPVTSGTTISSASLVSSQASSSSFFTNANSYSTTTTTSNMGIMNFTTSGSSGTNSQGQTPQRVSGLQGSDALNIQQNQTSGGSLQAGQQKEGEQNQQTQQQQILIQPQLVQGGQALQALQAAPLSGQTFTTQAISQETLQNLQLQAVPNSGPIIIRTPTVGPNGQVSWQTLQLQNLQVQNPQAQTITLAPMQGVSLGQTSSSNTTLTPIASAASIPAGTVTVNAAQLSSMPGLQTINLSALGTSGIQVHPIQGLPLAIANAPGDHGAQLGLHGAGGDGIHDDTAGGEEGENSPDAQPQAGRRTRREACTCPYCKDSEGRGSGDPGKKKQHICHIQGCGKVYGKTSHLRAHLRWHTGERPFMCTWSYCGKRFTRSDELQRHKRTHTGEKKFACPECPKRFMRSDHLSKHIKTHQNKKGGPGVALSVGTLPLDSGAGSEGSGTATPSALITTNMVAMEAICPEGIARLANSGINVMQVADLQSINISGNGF
Signal transducer and activator of transcription 3 (Homo sapiens), sequence (P40763 whole entry, looked up): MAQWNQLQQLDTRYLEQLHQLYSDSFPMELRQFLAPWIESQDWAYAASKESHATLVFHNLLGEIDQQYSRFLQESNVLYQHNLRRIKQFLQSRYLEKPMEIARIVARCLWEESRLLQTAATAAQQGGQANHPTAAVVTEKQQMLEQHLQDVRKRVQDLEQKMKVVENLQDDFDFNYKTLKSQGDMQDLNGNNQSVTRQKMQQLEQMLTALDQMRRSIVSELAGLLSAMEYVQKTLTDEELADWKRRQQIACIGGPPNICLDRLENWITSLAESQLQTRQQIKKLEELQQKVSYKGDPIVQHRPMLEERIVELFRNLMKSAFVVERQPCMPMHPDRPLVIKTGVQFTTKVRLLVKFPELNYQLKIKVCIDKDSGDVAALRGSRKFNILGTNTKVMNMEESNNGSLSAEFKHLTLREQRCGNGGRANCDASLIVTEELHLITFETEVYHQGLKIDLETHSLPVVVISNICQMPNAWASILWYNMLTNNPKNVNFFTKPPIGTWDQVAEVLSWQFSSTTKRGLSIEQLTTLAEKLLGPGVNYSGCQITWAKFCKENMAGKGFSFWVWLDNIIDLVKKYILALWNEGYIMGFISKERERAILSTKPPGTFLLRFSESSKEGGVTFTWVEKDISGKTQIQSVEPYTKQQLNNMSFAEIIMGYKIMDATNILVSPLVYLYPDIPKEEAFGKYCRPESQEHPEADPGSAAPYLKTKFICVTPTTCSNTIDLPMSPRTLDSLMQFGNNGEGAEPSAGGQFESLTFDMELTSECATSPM
X-box-binding protein 1 (Homo sapiens), sequence (P17861 whole entry, looked up): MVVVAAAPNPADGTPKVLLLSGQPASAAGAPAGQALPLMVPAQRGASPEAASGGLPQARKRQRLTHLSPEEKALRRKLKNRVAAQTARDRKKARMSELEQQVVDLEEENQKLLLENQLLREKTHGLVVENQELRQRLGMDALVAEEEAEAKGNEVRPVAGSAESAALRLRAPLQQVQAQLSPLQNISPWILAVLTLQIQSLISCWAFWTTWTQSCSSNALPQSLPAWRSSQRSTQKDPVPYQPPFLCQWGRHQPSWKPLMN
Estrogen-related receptor gamma (Homo sapiens), sequence (P62508 whole entry, looked up, the tested form may be a part): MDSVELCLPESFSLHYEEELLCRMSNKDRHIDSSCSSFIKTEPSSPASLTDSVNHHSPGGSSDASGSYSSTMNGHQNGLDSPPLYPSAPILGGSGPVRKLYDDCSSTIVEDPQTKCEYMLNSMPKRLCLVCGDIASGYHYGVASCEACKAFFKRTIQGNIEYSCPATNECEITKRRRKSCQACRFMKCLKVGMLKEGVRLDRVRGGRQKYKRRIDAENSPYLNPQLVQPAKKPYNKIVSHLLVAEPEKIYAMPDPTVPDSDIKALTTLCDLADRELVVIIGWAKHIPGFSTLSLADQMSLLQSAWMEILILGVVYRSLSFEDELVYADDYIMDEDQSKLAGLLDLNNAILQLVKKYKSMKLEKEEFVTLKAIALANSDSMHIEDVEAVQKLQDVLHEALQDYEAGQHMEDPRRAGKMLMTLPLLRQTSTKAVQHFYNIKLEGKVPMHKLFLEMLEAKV
Estrogen receptor (Homo sapiens), sequence (P03372 whole entry, looked up, the tested form may be a part): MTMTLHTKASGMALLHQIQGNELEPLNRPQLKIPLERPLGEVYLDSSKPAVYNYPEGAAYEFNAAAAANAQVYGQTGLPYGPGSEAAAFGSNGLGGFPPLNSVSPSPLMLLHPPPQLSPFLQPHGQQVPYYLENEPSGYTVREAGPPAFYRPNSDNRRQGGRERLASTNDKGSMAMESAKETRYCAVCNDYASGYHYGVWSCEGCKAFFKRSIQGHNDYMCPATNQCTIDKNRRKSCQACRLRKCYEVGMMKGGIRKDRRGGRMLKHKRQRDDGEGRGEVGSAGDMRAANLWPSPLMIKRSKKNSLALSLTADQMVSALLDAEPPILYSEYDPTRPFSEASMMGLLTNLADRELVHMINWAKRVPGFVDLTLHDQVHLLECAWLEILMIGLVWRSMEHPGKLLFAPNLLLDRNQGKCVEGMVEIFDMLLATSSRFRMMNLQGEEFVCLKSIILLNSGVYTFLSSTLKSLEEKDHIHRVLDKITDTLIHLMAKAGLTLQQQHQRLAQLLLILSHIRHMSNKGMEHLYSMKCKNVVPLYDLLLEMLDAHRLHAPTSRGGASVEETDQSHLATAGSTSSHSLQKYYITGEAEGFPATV
Steroid hormone receptor ERR1 (Homo sapiens), sequence (P11474 whole entry, looked up, the tested form may be a part): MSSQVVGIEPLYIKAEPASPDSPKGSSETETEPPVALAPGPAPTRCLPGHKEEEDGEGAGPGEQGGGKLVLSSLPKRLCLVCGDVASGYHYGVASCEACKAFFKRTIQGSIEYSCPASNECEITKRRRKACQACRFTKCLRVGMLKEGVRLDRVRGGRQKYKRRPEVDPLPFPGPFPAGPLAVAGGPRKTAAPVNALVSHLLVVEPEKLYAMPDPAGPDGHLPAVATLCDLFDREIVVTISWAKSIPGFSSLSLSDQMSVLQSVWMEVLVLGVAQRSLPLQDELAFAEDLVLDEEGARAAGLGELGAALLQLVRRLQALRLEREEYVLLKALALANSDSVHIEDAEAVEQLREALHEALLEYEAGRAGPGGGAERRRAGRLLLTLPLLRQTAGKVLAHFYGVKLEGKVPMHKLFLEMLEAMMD

In the case of `CCCCC(CC)COC(=O)/C=C\C(=O)OCC(CC)CCCC` (stereo not given), the outcome [1] is reported as “inactive”, the AC50 [2] is reported as 4.85 µM (active) and the AC50 [3] is reported as 100 µM (active). The AC50 [4] was 100 µM (active), the outcome [5] was “inactive” and the outcome [6] was “inactive”. For the same compound, the outcome [7] was “inactive”, the outcome [8] was “inactive” and the outcome [9] was “inactive”. The outcome [10] was “inactive”, the outcome [11] was “inactive” and the outcome [12] was “inactive”. The outcome [13] was “inactive”, the outcome [14] was “inactive” and the outcome [15] was “inactive”. For the same compound, the outcome [16] was “inactive” and the outcome [17] was “inactive”.
In the case of `OCCCCCO`, the outcome [1] is reported as “inactive”, the AC50 [2] is reported as 76.5 µM (active) and the outcome [3] is reported as “inactive”. The outcome [4] was “inactive”, the outcome [5] was “inactive” and the outcome [6] was “inactive”. For the same compound, the outcome [7] was “inactive”, the outcome [18] was “inactive” and the outcome [9] was “inactive”. The outcome [10] was “inactive”, the outcome [11] was “inactive” and the outcome [13] was “inactive”. For the same compound, the AC50 [19] was 76.1 µM (active), the outcome [14] was “inactive” and the outcome [16] was “inactive”.
With `O=C[C@H](O)[C@H](O)[C@H](O)CO` the outcome [1] was “inactive”, the outcome [2] was “inactive” and the outcome [3] was “inactive”. For the same compound, the outcome [4] was “inactive”, the outcome [5] was “inactive” and the outcome [6] was “inactive”. For the same compound, the outcome [8] was “inactive”, the outcome [9] was “inactive” and the outcome [10] was “inactive”. The outcome [13] was “inactive”, the outcome [14] was “inactive” and the outcome [16] was “inactive”.
With `CCc1ccc(C=O)cc1` the outcome [1] was “inactive”, the outcome [2] was “inactive” and the outcome [3] was “inactive”. For the same compound, the outcome [4] was “inactive”, the outcome [5] was “inactive” and the outcome [6] was “inactive”. The outcome [7] was “inactive”, the outcome [8] was “inactive” and the outcome [9] was “inactive”. The outcome [10] was “inactive”, the outcome [11] was “inactive” and the outcome [12] was “inactive”. The outcome [13] was “inactive”, the outcome [20] was “inactive” and the outcome [15] was “inactive”. For the same compound, the outcome [17] was “inactive”.
In the case of `COc1cccc(OC)c1`, the outcome [1] is reported as “inactive”, the outcome [2] is reported as “inactive” and the outcome [3] is reported as “inactive”. The outcome [4] was “inactive”, the outcome [5] was “inactive” and the outcome [6] was “inactive”. For the same compound, the outcome [18] was “inactive”, the outcome [8] was “inactive” and the outcome [9] was “inactive”. The outcome [10] was “inactive”, the outcome [11] was “inactive” and the outcome [13] was “inactive”. The outcome [14] was “inactive”, the outcome [15] was “inactive” and the outcome [16] was “inactive”.
In the case of `CNC(=O)Oc1ccc2c(c1)[C@]1(C)CCN(C)[C@@H]1N2C`, the outcome [1] is reported as “inactive”, the AC50 [2] is reported as 38 µM (active) and the outcome [3] is reported as “inactive”. The outcome [4] was “inactive”, the outcome [5] was “inactive” and the outcome [6] was “inactive”. The outcome [18] was “inactive”, the outcome [8] was “inactive” and the outcome [9] was “inactive”. The outcome [10] was “inactive”, the outcome [11] was “inactive” and the outcome [12] was “inactive”. For the same compound, the outcome [13] was “inactive”, the outcome [14] was “inactive” and the outcome [15] was “inactive”.
